# Laboratory results taken from PubChem BioAssay (NCATS).
# Inconclusive results are not listed. Where a call stands in place of a potency, no number is given. Unmarked numbers belong to inactive results. Calls of active or inactive are those of the source. Calls come from the whole dose curve; as a rule, active = well fitted curve in the direction sought with a large enough effect; inconclusive = small, poorly fitted or top-dose-only effect, or another doubt; inactive = no such curve, though single readings can be large; an effect the other way counts as inactive or inconclusive.
# Assays:
# [1] = molecular target: Rap guanine nucleotide exchange factor 3 (Homo sapiens) (UniProt O95398); assay: Confirmatory qHTS for agonist of cAMP-regulated guanine nucleotide exchange factor 3 (EPAC1) (AID 1645881); conditions: EPAC1 Rap1B BODIPY-GDP exchange fluorescence; series mostly up to 154 µM;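 note: EPAC1 catalysed release of BODIPY-GDP from Rap1B seen as fluorescence loss; nearly all actives have a fitted effect of over 75% in size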
# Sequence of Rap guanine nucleotide exchange factor 3 (Homo sapiens) (O95398 whole entry, looked up): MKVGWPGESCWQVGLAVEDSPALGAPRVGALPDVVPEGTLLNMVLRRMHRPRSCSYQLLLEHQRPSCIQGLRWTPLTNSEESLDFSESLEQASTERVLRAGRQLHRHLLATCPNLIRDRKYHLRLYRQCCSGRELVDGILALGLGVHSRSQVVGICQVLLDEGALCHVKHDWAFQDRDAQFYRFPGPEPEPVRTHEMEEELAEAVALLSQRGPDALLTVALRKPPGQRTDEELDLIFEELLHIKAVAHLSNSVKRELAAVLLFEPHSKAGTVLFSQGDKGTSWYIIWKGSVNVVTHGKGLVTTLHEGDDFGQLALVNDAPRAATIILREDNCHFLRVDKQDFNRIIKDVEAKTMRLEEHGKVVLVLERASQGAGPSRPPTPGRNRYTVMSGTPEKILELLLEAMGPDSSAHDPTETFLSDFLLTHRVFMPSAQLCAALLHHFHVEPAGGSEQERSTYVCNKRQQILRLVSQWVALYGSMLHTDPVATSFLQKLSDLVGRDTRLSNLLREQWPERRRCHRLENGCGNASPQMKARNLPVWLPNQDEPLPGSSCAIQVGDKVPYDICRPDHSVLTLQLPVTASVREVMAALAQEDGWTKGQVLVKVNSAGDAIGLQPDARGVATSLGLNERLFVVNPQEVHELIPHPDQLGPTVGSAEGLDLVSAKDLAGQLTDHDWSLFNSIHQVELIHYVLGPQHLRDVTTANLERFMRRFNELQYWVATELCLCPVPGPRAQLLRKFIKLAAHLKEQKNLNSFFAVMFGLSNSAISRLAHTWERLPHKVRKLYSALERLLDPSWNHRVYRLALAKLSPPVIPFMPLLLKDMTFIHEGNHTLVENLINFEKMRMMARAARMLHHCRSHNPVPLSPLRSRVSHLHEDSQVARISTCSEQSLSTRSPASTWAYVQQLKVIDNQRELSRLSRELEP
# [2] = molecular target: Rap guanine nucleotide exchange factor 4 (Homo sapiens) (UniProt Q8WZA2); assay: Confirmatory qHTS for agonist of cAMP-regulated guanine nucleotide exchange factor 4 (EPAC2) (AID 1645884); conditions: EPAC2 GEF activity, Rap1B-BODIPY-GDP fluorescence; series mostly up to 154 µM;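 note: nucleotide exchange releases bodipy-GDP from Rap1 and this lowers its fluorescence; nearly all actives have a fitted effect of over 65% in size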
# Sequence of Rap guanine nucleotide exchange factor 4 (Homo sapiens) (Q8WZA2 whole entry, looked up): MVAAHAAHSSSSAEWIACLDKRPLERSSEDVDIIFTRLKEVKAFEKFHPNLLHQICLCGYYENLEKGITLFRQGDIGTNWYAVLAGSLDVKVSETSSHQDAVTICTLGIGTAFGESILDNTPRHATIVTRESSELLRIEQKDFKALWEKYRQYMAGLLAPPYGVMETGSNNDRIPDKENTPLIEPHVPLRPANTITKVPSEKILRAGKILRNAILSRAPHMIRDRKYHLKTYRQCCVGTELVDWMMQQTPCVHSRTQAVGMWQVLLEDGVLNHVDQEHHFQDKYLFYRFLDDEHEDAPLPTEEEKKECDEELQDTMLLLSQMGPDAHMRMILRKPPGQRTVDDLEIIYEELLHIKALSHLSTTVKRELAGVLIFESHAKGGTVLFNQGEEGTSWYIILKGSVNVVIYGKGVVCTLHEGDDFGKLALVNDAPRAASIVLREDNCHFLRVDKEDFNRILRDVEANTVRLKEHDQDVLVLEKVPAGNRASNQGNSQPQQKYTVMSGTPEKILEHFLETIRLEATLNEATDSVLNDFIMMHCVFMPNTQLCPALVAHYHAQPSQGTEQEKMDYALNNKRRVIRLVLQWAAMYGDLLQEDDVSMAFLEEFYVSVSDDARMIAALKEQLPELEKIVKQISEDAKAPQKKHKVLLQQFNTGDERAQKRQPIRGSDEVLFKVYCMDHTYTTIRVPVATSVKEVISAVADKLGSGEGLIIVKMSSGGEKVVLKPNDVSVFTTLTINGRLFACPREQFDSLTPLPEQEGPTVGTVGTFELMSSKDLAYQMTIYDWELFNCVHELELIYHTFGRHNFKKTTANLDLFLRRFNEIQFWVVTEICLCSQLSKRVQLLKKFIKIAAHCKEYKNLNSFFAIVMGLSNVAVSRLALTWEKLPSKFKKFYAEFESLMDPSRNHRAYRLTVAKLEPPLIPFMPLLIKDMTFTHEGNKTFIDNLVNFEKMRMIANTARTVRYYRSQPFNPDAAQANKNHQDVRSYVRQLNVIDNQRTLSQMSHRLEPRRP
# [3] = molecular target: Rap guanine nucleotide exchange factor 4 (Homo sapiens) (UniProt Q8WZA2); assay: Confirmatory qHTS for antagonist of cAMP-regulated guanine nucleotide exchange factor 4 (EPAC2) (AID 1645885); conditions: EPAC2 Rap1B-BODIPY-GDP exchange fluorescence, biochemical; series mostly up to 12.7 µM; note: nearly all actives have a fitted effect of over 25% in size; note: potency is the fitted concentration of half-maximal effect
# [4] = molecular target: Rap guanine nucleotide exchange factor 3 (Homo sapiens) (UniProt O95398); assay: Counterscreen qHTS for antagonist of cAMP-regulated guanine nucleotide exchange factor 3 (EPAC1) (AID 1645888); conditions: Rap1B-BODIPY-GDP nucleotide exchange, fluorescence; series mostly up to 154 µM;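 note: fluorescence loss as bound BODIPY-GDP is released from Rap1B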
# How it was run: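 Rap1B–BODIPY-GDP (250 nM) with 50 uM GDP; compounds pin-transferred to 9.74 nM–152 uM final (activator) or from 7.32 nM upwards (inhibitor). Fluorescence Ex/Em 480/540 nm read at 5 and 30 min, then after adding cAMP or buffer, at room temperature.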
Structure (SMILES),Potency [1],activation [2],Potency [3],"activity change, negative = inhibition [4]",Potency [2],Potency [4]
NC(=O)C1CCN(C(=O)c2ccc3c(=O)n(Cc4cccc(Br)c4)c(=S)[nH]c3c2)CC1,inactive,"7.22% [at 17.1 µM, percent relative to cAMP agonist control]",inactive,-4.35% [at 30.8 µM],,
N#CCCN(CCC#N)S(=O)(=O)c1ccc(C(=O)Nc2nnc(C3=COCCO3)o2)cc1,inactive,,inactive,,inactive,inactive
O=C(/C=C/c1ccccc1Cl)c1ccc(O)cc1,inactive,"13.2% [at 17.1 µM, percent relative to cAMP agonist control]",inactive,8.95% [at 30.8 µM],,
COc1ccccc1C(C(=O)c1ccccc1)c1ccc(O)cc1 (stereo not drawn),inactive,"3.15% [at 17.1 µM, percent relative to cAMP agonist control]",inactive,-22.7% [at 30.8 µM],,
Cc1cccc(N(Cc2ccccc2)C(=O)CSC(C)C(=O)Nc2cc(C)on2)c1 (stereo not drawn),inactive,,95.3 µM (active),,inactive,inactive
Cc1ccc(-n2nc3ccc(NC(=O)/C=C/c4ccco4)cc3n2)cc1C,inactive,,inactive,,inactive,inactive
CCc1ccc2occ(CC(=O)Nc3ccc(C)c(C)c3)c2c1,inactive,,inactive,,inactive,inactive
CCc1nc2c(OCc3ccc(C(F)(F)F)cc3)cccn2c1N(C)C(=O)c1ccc(C)cc1,inactive,,inactive,,inactive,inactive
Cc1c(C)c2ccc(OCC(=O)Nc3ccc(S(N)(=O)=O)cc3)c(C)c2oc1=O,inactive,,inactive,,inactive,inactive
COCCNc1nc2cc(-c3ccsc3)sc2c(=O)n1C,inactive,,inactive,,inactive,inactive
Oc1ccc(NCc2ccccc2OCc2ccccc2F)cc1,inactive,,inactive,,inactive,inactive
CC[C@@H]1CC=C[C@H]2[C@H]1C(=O)N(Cc1ccccc1)[C@H]2c1ccc(OC)c(Cl)c1,inactive,,inactive,,inactive,inactive
